Assay [1] can be described thus: AP1 Signaling Pathway (AID 357; active = well fitted curve in either direction with a large enough effect, not every such curve was filed as active;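 also: ME-180 reporter cells stimulated with EGF at its EC50 level; % is scaled to controls: 0 for no effect and ±100 for the full control effect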). The settings on record: ME-180 AP-1-bla reporter, EGF-induced, beta-lactamase ratio, 5 h; at 7.69 µM (top of the series) unless noted. The gist of the method:
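Beta-lactamase reporter under AP-1 response element, ME-180 background. Stimulus: EC50 EGF. Compound exposure 5 h, 37 °C. Detection: CCF4, 2.5 h RT, 460/530 nm. Values: AC50 from titration.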

The target in assay [2] is Cytochrome P450 1A2 (Homo sapiens) (UniProt P05177). The assay can be described thus: p450-cyp1a2 (AID 410; calls by dose curve; also: potency is read from the fitted curve at half-maximal effect). The gist of the method:
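Read-out is luminescence from luciferin produced by CYP1A2 demethylation of Luciferin-ME (100uM, at Km). Detection reagent stopped the 60 min NADPH-dependent reaction; signals were normalized to 57 uM furafylline.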

Assay [3] can be described thus: NFAT Signaling Pathway (AID 444; active = well fitted curve in either direction with a large enough effect, not every such curve was filed as active;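 also: carbachol stimulus at about its EC50 of 1 µM final; % is scaled to controls: 0 for no effect and ±100 for the full control effect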). The note with it: Jurkat NFAT-bla M1, carbachol, beta-lactamase ratio, 5 h; at 7.69 µM (top of the series) unless noted. The gist of the method:
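Read-out: CCF4 FRET ratio (460 nm/530 nm) after 1 h RT dye loading, used for %activity and AC50 from titration series. Cells: Jurkat NFAT-β-lactamase/M1 line, treated with compound plus 1 uM carbachol for 5 h, 37 °C.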

Assay [4] is described as follows: Stat Signaling Pathway (AID 446; active = well fitted curve in either direction with a large enough effect, not every such curve was filed as active;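 also: ME-180 cervical cancer cells given 40 pM IL-6 alongside compound; SIE-controlled beta-lactamase reporter measured as 460/530 nm FRET emission ratio; % is scaled to controls: 0 for no effect and ±100 for the full control effect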). The note with it: ME-180 SIE beta-lactamase reporter, IL-6 stimulated, 5 h; at 7.69 µM (top of the series) unless noted. The gist of the method:
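Overnight-plated ME-180 cells bearing a STAT Inducible Element beta-lactamase reporter; 5 h co-exposure to compound and 40 pM IL-6; values normalized to 300 pM IL-6 and 125 nM JAK inhibitor controls.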

Assay [5] deals with Glucocorticoid receptor (Homo sapiens) (UniProt P04150). The assay can be described thus: GR-GFP Redistribution (AID 450;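 active = compounds whose dose series gives a full or clear partial fitted curve of increased nuclear translocation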; also: potency is read from the fitted curve at half-maximal effect). The settings on record: U2OS GR-GFP nuclear translocation, laser cytometry, 2 h.
Assay [6] has the same target. The assay can be described thus: GR-EFC Redistribution (AID 451; calls by dose curve; also: potency is read from the fitted curve at half-maximal effect). The settings on record: CHO-K1 GR-EFC translocation, beta-gal luminescence, 2 h. The gist of the method: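 Translocation of GR-ED fusion to nuclear EA restores b-gal, read by luminescence after 1 h room-temperature detection. Engineered CHO-K1 biosensor cells, 1,000/well, exposed 2 h at 37 C to titrations up to 46 uM final.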

Assay [7] addresses Mitogen-activated protein kinase 10 (Mus musculus) (UniProt Q61831). Briefly: JNK3 AlphaScreen Assay (AID 530; active = well fitted curve in either direction with a large enough effect, not every such curve was filed as active;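 also: kinase came from lysate of stimulated human HepG2 cells; signal reports phosphorylation of biotinylated GST-cJun 1-79 at Ser73 with 10 µM ATP; % is scaled to controls: 0 for no effect and ±100 for the full control effect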). The gist of the method: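 Kinase buffer: 20 mM Tris-HCl pH 7.6, 10 mM MgCl2, 1 mM DTT, 0.1 mM Na3VO4, 0.01% Tween-20; ATP 10 uM. Substrate biotin-GST-cJun(1-79), enzyme from activated HepG2 lysates. Detection by Ser73 phospho-antibody AlphaScreen.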
(In Alpha technology, singlet oxygen from a donor bead excites a nearby acceptor bead.)

Assay [8] addresses 3',5'-cyclic-AMP phosphodiesterase 4B (Homo sapiens) (UniProt Q07343). The assay can be described thus: qHTS Assay for Inhibitors of PDE-IV (AID 607; active = well fitted activation curve with a large enough effect in the main read-out, with a control signal flat, not every such curve was filed as active; also: % of control where 0% means no effect). Summed up: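 Live HEK293 cells with a modified cyclic nucleotide-gated (CNG) channel report intracellular cAMP via membrane-potential dye fluorescence (ex 535/em 590 nm). Endogenous PDE-IV was targeted. Compounds were tested at up to 22.9 uM final; RO 20-1724 100 uM served as control.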
Background: In qHTS, concentration-response curves come from the screen itself.

Assay [9] concerns the target Cytochrome P450 3A4 (Homo sapiens) (UniProt P08684). The assay can be described thus: qHTS Assay for Activators of Cytochrome P450 3A4 (AID 885). Also: nearly all actives have a fitted effect of over 65% in size. The gist of the method:
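Using 20nM recombinant human CYP3A4 in potassium phosphate (200mM), substrate Luciferin-PPXE at 25uM, luminescent luciferin detection followed a 60-min RT NADPH reaction; data scaled to 57 uM ketoconazole.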

Assay [10] concerns the target Cytochrome P450 2C19 (Homo sapiens) (UniProt P33261). The assay can be described thus: qHTS Assay for Inhibitors and Substrates of Cytochrome P450 2C19 (AID 899). Also: potency is read from the fitted curve at half-maximal effect; nearly all actives have a fitted effect of over 60% in size. The gist of the method: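 Reactions contain 5nM enzyme, 10uM Luciferin-H EGE (KM) and 50mM KPO4; compound preincubates 10 min at 37C, NADPH regeneration starts turnover for 60 min. Luminescence after detection reagent gives activity.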

Assay [11] is described as follows: qHTS Assay for Identification of Small Molecule Agonists for Hypoxia Response Element Signaling Pathway (AID 914; active = well fitted activation curve with a large enough effect in the signal ratio, with a control signal flat, not every such curve was filed as active; the % refers to the signal ratio; also: potency is read from the fitted curve at half-maximal effect; as to activation: % of control where 0% means no effect). The note with it: ME-180 (cervical carcinoma) HRE-bla reporter, beta-lactamase ratio, CoCl2, 17 h; activation: active compounds read high. The gist of the method: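 A beta-lactamase reporter under hypoxia response element control in ME-180 cells served as the system. Compound titrations plus EC50 CoCl2 ran 17 h at 37 degrees Celsius; AC50 values were fitted from %Activity.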

In assay [12] the target is Dual specificity protein kinase CLK4 (Homo sapiens) (UniProt Q9HAZ1). The assay can be described thus: qHTS Assay for Inhibitors of CDC-like Kinase 4 (ADP-FP Assay) (AID 1795). Also: nearly all actives have a fitted effect of over 60% in size. Also: potency is read from the fitted curve at half-maximal effect. The gist of the method:
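Inhibition of ADP formation by 6.25 nM Clk4 is measured using 1 uM ATP and 100 uM RS repeat peptide over one hour. Produced ADP displaces a fluorescent tracer from antibody, lowering polarization.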

Assay [13] can be described thus: Primary qHTS for small molecule stabilizers of the endoplasmic reticulum resident proteome: Secreted ER Calcium Modulated Protein (SERCaMP) assay (AID 1508630). Also: % is scaled to controls: 0 for no effect and ±100 for the full control effect. Summed up: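 The SH-SY5Y reporter protocol was run at 3 concentrations up to 38.3 uM (primary) or 11 concentrations (follow-up): 16 h compound, 100 nM thapsigargin for 4 h, then extracellular luciferase luminescence.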

Assay [14] concerns the target Lysosomal acid glucosylceramidase (Homo sapiens) (UniProt P04062). The assay can be described thus: Glucocerebrosidase-p2 (AID 348; in the data active = potency below about 10 µM; also: potency is read from the fitted curve at half-maximal effect). The note with it: purified GBA, blue fluorogenic substrate, 40 min. The gist of the method:
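Normal human glucocerebrosidase (0.2 nM) with blue fluorogenic substrate (80 uM final) in citrate/phosphate pH 5.9 with 10mM sodium taurocholate, 0.01% tween-20; 40 min RT, NaOH/glycine stop; fluorescence Ex 365/Em 440; AC50 from a titration from 0.6 nM upwards.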

Assay [15] concerns the target Ubiquitin carboxyl-terminal hydrolase 1 (Homo sapiens) (UniProt O94782). Briefly: Inhibitors of USP1/UAF1: Pilot qHTS (AID 504865).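 Also: rhodamine fluorescence freed from ubiquitin-rhodamine substrate followed over time; top concentration of the series differs between compounds; % is scaled to controls: 0 for no effect and ±100 for the full control effect; nearly all actives have a fitted effect of over 35% in size.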 Summed up: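 Kinetic fluorescence assay: 1nM USP1/UAF1, 15 min compound preincubation, then 150nM Ub-Rho; 480/540 nm.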

Molecules are shown by their SMILES. Values without a mark were called inactive. Records with an inconclusive call do not appear. The source made the active and inactive calls. Unless noted, calls follow the shape of the dose curve; as a rule, active = well fitted curve in the direction sought with a large enough effect; inconclusive = small, poorly fitted or top-dose-only effect, or another doubt; inactive = no such curve, though single readings can be large; an effect the other way counts as inactive or inconclusive. Bounds are passed on as bounds.

Chain of Ubiquitin carboxyl-terminal hydrolase 1 (Homo sapiens) (O94782 whole entry, looked up): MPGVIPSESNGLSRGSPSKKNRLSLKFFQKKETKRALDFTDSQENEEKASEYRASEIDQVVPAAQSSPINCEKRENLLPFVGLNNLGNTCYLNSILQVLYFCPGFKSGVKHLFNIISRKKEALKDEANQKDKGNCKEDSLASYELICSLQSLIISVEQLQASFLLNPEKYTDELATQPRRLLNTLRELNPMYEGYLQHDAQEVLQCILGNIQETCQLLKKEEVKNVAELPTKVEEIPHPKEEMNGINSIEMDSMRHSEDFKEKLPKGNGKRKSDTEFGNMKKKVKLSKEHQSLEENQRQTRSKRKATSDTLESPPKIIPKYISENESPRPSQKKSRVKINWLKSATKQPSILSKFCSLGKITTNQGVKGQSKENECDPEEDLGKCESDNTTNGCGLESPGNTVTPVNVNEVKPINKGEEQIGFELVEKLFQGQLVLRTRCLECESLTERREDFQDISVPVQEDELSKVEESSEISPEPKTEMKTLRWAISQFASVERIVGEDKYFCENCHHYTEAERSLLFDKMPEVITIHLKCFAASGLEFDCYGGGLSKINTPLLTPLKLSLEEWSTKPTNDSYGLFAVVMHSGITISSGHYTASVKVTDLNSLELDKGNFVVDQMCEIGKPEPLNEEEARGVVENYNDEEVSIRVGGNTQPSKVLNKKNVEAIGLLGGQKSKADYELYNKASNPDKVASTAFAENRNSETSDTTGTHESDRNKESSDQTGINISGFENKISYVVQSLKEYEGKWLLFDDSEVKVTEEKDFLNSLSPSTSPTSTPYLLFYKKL
Chain of Cytochrome P450 3A4 (Homo sapiens) (P08684 whole entry, looked up): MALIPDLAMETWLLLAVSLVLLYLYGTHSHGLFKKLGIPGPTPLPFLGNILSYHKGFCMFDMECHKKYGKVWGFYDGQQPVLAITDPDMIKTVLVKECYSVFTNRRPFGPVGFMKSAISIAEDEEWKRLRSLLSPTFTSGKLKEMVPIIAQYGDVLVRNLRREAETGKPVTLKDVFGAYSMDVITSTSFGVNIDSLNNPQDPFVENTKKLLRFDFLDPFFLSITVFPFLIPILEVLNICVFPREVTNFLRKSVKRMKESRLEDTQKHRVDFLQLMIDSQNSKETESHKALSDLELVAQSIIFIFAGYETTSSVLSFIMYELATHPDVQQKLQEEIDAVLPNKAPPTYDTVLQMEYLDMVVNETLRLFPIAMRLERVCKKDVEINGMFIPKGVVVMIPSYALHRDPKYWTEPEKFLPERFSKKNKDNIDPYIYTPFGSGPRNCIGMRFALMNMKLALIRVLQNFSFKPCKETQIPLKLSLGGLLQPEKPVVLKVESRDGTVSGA
Chain of Lysosomal acid glucosylceramidase (Homo sapiens) (P04062 whole entry, looked up): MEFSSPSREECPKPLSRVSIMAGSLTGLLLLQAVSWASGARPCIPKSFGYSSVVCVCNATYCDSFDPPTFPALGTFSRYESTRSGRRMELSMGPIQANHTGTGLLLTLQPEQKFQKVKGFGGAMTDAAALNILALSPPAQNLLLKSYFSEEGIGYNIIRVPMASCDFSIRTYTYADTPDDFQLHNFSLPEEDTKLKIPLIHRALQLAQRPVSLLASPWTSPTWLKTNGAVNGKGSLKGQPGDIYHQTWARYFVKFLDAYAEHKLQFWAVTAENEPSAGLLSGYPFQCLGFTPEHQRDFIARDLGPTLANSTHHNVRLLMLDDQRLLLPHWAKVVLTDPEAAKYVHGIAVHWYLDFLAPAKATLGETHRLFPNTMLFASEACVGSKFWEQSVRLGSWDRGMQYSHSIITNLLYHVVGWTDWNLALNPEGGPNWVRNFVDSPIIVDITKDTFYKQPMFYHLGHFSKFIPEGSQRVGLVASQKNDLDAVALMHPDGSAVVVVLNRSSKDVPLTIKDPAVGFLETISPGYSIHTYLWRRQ
Chain of 3',5'-cyclic-AMP phosphodiesterase 4B (Homo sapiens) (Q07343 whole entry, looked up): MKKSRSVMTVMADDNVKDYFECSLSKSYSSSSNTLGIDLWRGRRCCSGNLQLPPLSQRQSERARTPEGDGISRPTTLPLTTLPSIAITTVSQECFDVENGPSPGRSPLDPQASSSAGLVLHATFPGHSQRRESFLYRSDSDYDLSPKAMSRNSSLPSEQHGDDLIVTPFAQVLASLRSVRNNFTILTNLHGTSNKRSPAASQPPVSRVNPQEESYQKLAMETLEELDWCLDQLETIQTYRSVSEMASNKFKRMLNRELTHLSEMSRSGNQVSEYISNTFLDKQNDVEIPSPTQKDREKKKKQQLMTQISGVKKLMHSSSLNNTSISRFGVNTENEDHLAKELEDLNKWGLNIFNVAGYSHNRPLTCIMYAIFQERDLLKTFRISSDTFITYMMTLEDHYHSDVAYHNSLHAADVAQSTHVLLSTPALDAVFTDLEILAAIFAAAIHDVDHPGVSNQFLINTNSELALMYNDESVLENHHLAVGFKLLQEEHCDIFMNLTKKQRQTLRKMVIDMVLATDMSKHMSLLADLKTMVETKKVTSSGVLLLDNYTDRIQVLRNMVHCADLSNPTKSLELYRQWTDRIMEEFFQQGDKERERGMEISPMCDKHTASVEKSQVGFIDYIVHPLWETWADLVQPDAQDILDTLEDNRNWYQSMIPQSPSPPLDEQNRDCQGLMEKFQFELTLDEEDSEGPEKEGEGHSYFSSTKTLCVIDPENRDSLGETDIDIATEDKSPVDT
Chain of Glucocorticoid receptor (Homo sapiens) (P04150 whole entry, looked up, the tested form may be a part): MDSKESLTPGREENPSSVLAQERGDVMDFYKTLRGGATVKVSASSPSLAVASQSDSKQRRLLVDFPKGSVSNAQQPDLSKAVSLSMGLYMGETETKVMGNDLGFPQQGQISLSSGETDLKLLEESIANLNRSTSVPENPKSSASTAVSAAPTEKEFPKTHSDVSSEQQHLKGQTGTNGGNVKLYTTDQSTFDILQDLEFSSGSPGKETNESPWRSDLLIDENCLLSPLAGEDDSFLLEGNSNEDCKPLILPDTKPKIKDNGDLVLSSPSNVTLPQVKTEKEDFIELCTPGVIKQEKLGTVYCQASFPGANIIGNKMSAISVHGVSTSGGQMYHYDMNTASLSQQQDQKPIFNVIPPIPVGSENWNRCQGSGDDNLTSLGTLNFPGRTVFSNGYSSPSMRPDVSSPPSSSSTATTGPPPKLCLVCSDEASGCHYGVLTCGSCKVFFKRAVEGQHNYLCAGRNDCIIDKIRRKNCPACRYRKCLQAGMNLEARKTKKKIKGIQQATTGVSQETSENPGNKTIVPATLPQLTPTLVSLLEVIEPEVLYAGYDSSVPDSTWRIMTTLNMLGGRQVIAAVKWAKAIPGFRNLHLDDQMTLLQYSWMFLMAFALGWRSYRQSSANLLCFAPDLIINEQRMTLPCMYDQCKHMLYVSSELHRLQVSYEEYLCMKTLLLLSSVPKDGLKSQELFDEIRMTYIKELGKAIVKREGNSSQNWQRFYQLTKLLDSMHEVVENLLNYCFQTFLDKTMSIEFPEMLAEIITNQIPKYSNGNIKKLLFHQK
Chain of Cytochrome P450 1A2 (Homo sapiens) (P05177 whole entry, looked up): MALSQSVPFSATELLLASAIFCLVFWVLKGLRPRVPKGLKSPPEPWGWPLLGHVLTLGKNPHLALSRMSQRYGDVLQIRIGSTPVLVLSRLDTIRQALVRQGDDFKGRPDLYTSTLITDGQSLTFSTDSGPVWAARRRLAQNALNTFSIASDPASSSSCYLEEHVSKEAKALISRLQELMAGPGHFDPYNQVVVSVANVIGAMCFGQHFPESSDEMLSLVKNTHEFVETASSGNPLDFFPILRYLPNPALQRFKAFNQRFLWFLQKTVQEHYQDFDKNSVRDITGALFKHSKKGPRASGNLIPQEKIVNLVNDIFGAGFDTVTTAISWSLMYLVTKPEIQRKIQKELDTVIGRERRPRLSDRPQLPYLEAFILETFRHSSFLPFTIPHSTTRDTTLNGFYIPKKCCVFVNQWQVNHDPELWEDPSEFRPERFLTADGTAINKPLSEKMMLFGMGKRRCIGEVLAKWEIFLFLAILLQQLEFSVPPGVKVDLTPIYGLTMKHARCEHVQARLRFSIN
Chain of Dual specificity protein kinase CLK4 (Homo sapiens) (Q9HAZ1 whole entry, looked up): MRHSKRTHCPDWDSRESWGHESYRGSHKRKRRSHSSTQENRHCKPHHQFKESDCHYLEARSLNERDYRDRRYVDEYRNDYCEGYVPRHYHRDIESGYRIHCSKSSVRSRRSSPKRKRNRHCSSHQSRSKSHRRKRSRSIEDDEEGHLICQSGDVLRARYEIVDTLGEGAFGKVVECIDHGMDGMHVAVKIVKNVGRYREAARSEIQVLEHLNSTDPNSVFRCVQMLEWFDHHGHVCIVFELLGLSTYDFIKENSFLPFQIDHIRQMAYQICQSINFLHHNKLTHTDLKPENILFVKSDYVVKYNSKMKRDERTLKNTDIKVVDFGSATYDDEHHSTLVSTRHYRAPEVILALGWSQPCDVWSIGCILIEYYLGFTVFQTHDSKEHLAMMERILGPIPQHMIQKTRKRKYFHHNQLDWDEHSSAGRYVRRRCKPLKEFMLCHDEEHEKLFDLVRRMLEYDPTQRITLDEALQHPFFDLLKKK
Chain of Cytochrome P450 2C19 (Homo sapiens) (P33261 whole entry, looked up): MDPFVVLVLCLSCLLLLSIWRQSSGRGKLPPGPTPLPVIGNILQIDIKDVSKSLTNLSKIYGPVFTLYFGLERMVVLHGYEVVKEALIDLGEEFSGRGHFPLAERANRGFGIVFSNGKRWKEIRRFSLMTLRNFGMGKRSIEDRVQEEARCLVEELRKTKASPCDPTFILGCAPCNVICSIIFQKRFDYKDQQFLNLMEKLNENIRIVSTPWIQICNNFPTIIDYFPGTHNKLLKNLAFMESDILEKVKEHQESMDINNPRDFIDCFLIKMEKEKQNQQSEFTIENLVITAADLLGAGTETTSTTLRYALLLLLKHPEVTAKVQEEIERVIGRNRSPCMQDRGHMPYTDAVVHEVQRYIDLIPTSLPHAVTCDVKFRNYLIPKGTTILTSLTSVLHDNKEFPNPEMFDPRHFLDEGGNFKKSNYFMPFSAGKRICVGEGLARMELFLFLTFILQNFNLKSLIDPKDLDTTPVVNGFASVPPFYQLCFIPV

Turning to `Cc1noc(C)c1-c1nccc(Nc2ccc(F)cc2)n1`, the activity change, negative = inhibition in [1] is -22.4%; in assay [3] it was -10.5%. Further, the Potency in assay [2] was 0.398 µM (active); in assay [5], more than 46 µM; in [6] it was more than 46 µM; in assay [10] it was 3.98 µM (active). Also, the activity, negative = inhibition in assay [4] is 1.44%. The Potency result in assay [7], in assay [8], in assay [9] and in assay [12] was “inactive” each time. In addition, the activation in [11] was 21.5%. For the same compound, the outcome in assay [13] was inactive.
In the case of `COc1ncc2ncc(=O)n(CCc3ccccc3)c2n1`, the Potency in [14] is more than 11.4 µM; in assay [5], more than 9.22 µM; in assay [6], more than 46 µM; in assay [12] it was 10 µM (active). Further, the figures for the activity change, negative = inhibition in [1] and in assay [3] were -10.9% and 4.91%, respectively. Besides, the activity, negative = inhibition in assay [4] was -13.6%. In addition, the Potency entry in [7], in [8] and in assay [15] was “inactive” in each case. Further, in assay [13], the result was inactive.
`Cc1noc(C)c1-c1nc(N(C)C)c2ccccc2n1`: the Potency in assay [14] is more than 11.4 µM; in [2], 0.0398 µM (active); in [5] it was more than 46 µM; in assay [6] it was more than 46 µM. The activity change, negative = inhibition in assay [3] was 3.94%. In addition, the activity, negative = inhibition in assay [4] is 4.14%. Further, the Potency result in assay [7], in assay [8], in assay [9], in assay [12] and in assay [15] was “inactive” throughout. The result in [13] was inactive.
In the case of `CCNc1ncc2nc(-c3ccc(Cl)cc3)c(=O)n(Cc3cccs3)c2n1`, the Potency in assay [14] was more than 11.4 µM; in [5], more than 9.22 µM; in assay [6], more than 46 µM; in assay [11], 0.126 µM (active). Besides, the Potency entry in [7], in assay [12] and in assay [15] was “inactive” throughout. Moreover, in assay [13], the result was inactive.
For `Cc1cnc(CNc2nc(-c3ccccc3Cl)nc3ccccc23)cn1`, the Potency in [14] is more than 11.4 µM; in assay [2], 6.31 µM (active); in assay [5], more than 46 µM; in assay [6], more than 46 µM. The activity change, negative = inhibition in assay [3] was 9.67%. In addition, the activity, negative = inhibition in assay [4] was -10.8%. The Potency entry in assay [7], in assay [8], in assay [9], in [12] and in assay [15] was “inactive” each time. In addition, the result in assay [13] was inactive.
`Cc1nc2cnc(N(C)C)nc2n(CCc2ccccc2)c1=O`: the Potency was more than 11.4 µM in assay [14]; 1.26 µM (active) in [2]; more than 9.22 µM in [5]; more than 46 µM in assay [6]; 0.631 µM (active) in assay [10]. The activity change, negative = inhibition in assay [1] was -5.39%; in assay [3] it was -14.5%. Moreover, the Potency result in assay [7], in assay [9], in assay [12] and in assay [15] was “inactive” throughout. In addition, the activation in [11] is -12%. In addition, the result in assay [13] was inactive.
As to `Clc1ccccc1-c1nc(NCCN2CCOCC2)c2ccccc2n1`, the activity change, negative = inhibition in [1] is 16%; in [3], -7.69%. The Potency in assay [2] was 12.6 µM (active); in assay [5] it was more than 46 µM; in [6], more than 46 µM; in assay [11], 3.16 µM (active). In addition, the activity, negative = inhibition in [4] was -5.23%. In addition, the Potency result in [7], in [8], in [9], in assay [12] and in assay [15] was “inactive” in each case. Besides, the outcome in assay [13] was inactive.
